PubChem BioAssay (NCI)
About 83,000 compounds went through this panel and 20% of them were active in at least one assay; those are over-represented in the sample as a whole.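 Single-concentration screen, 48 h exposure, 96-well plates. Endpoint: percent growth. Below 10 = active.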 A number with no mark means an inactive call. The source made the active and inactive calls.

system: OVCAR-3 ovarian; assay: NCI-60 one-dose screen, 48 h (100 = growth as untreated, 0 = no growth, -100 = all killed); conditions: 10 µM unless noted

Structure (SMILES)	growth
CCOP1(=O)CC(C)=C(Cl)C(P(=O)(O)O)C1 (configuration not stated)	113%
O=C(O)CC1Cc2ccccc2C1C(=O)O (configuration not stated)	102%
Nc1cc2c(cc1Br)[nH]c(=O)c1ccccc12	2.99% (active)
CCc1ccc(C(=Nc2ccc(N(C)C(=O)CN3CCN(C)CC3)cc2)c2c(O)[nH]c3ccc(C(=O)OC)cc23)cc1	-69.9% (active)
N#CCCCCCCCCCCC#N	125%
O=C1CSC(c2ccccc2Cl)N1c1nnc(-c2ccncc2)o1 (configuration not stated)	108%

system: HS 578T breast; assay: as above; conditions: 10 µM unless noted

Structure (SMILES)	growth
COc1nc(OC)nc(-c2cc(C(=O)c3ccc(Br)cc3)n3cc(C)cc(C)c23)n1	24.1%
Brc1c(-c2ccncc2)nc2n1CCS2	117%
CC(=O)/C(=C\c1c(-c2ccccc2)[nH]c2ccccc12)S(=O)(=O)c1ccccc1	8.54% (active)
COc1ccc(/C=N/c2cc(C(C)(C)C)nn2-c2ccccc2)cc1	107%
CCC1(CC)C(OC)NC(Br)=C(C#N)C1(C#N)C(N)=O (configuration not stated)	96.5%
COc1ccc(CN2C(=O)/C(=C\C(=O)c3ccc(OCCN4CCCC4)cc3)c3ccccc32)cc1	84.2%
COc1ccc(/C=C2\SC(=O)N(Cc3cc(=O)oc4ccc(OC)cc34)C2=O)cc1	103%
c1cc(C2CCCCC2)ccc1OCCCCCCN1CCNCC1	51.9%
COc1cc(/C=C/C(=O)/C=C(/C=C/c2ccc(OC(C)=O)c(OC)c2)OB(F)F)ccc1OC(C)=O	76.2%
Cc1c([C@H](C(Cl)Cl)[C@H](O)[C@H]2C[C@H](C)C(=O)O2)ccc2c1C(=O)[C@H]1[C@H]2C[C@@H](Br)[C@@]23O[C@@H](CO[C@H]2O)CC13C (some centres not stated)	-23.2% (active)
O=C1/C(=N\c2cc(=O)[nH]n2S(=O)(=O)c2ccccc2)Nc2ccccc21	91%
N=C(N)c1ccc(-c2ccc(-c3ccc(Cl)cc3)s2)s1	-21.7% (active)
O=Nc1c(-c2c(O)[nH]c3cc(Br)ccc23)[nH]c2ccccc12	-49.7% (active)
CC(C)(C)C(=O)OCOP(=O)(OCOC(=O)C(C)(C)C)C1CC(O)N(O)C1=O (configuration not stated)	-4.97% (active)
CC1(C)CC(=O)C2=C(C1)Oc1nc(N)c(C#N)c(N)c1C2c1ccc(F)cc1 (configuration not stated)	103%
COc1ccc(CNCCCN2C(=O)c3ccc4c5c(ccc(c35)C2=O)C(=O)N(CCCNCc2ccc(OC)c(OC)c2OC)C4=O)c(OC)c1OC	-38.2% (active)

Structure (SMILES)	growth
O=C(Nc1ccccc1)Nc1ccc(Nc2ncnc3sc4c(c23)CCCC4)cc1	85.3%
O=S(=O)(Cc1cccc2c(CS(=O)(=O)c3ccc(Cl)cc3)cccc12)c1ccc(Cl)cc1	70.8%
COc1cc(CNC(=O)CCCC/C=C/C(C)C)ccc1OCc1nnc(Nc2ccccc2F)o1	83.7%
Nc1nc2c(c3ncncc13)C(c1cccc(C(F)(F)F)c1)Cc1ncncc1-2 (configuration not stated)	18.2%
Cn1cnc2nc[nH]c2c1=S	102%
O=C(O)c1ccc(-c2nn(-c3ccc(C(=O)O)cc3)cc2CNc2ccc(Br)cc2)cc1	107%
O=C(N/N=C/c1coc2ccccc2c1=O)c1cc2oc(-c3ccccc3)cc2[nH]1	107%
CCC(C)C1NC(=O)C(CC(C)C)NC(=O)C(C)NC(=O)C(C(C)C)NC(=O)C(CCCCN)NC(=O)C(CC(C)C)NC(=O)C(C(C)C)NC(=O)[C@H](C)NC(=O)C(C(C)CC)NC(=O)C(CCCN=C(N)N)NC(=O)C(CCCCN)NC(=O)C(CCCN=C(N)N)NC(=O)C(CCCCN)NC(=O)C([C@H](C)CC)NC(=O)C(CCCCN)NC1=O (some centres not stated)	38.9%
C=CCN(C)C	98.1%
CCC(CCCN1C(=O)c2ccccc2C1=O)Nc1cc(OC)cc2cccnc12 (configuration not stated)	84.5%
O=c1c(N=Nc2nccs2)c(-c2ccccc2)[nH]n1-c1nc(-c2ccccc2)cs1	38.4%
Cc1ccc(C(=O)Nc2ccc(CN3CCN(C)CC3)c(C(F)(F)F)c2)cc1C#Cc1cncc2ncccc12	-32.4% (active)
CCOC(=O)C1C(=O)C(=O)N(C(C)C)C1C(=O)OCC (configuration not stated)	96.5%
COc1cc2c(cc1OC)C(Cc1cc(OC)c(OC)cc1[N+](=O)[O-])=NCC2	87.8%
COc1ccc2c(c1)/C(=C1/S/C(=N/c3nnc(C)s3)NC1=O)C(=O)N2Cc1ccc(Br)cc1	47.8%
